Screens (PubChem BioAssay)
Rows were chosen to be rich in hits. Some 6.4% of all compounds tested hit in one or more screens of this group.
VP16 counter: VP16 counterscreen qHTS for inhibitors of ROR gamma transcriptional activity | Potency, µM (series often up to 53.6 µM), inactives show at the highest dose activity, negative = inhibition, usual class: inhibitors | AID 2546, 2010 | actives 3.5% (n = 310,000) | Drosophila S2 Gal4-VP16 UAS-luciferase, luminescence, 20 h;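 also: Gal4-VP16 expression switched on by copper sulfate through the metallothionein promoter; nearly all actives have a fitted effect of over 50% in size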
RORgamma inh: qHTS for inhibitors of ROR gamma transcriptional activity. Nuclear receptor ROR-gamma (Mus musculus), P51450. Drosophila S2 Gal4-RORgamma UAS-luciferase reporter, 20 h. Potency, µM (top dose mostly 53.6 µM), for the others: at the highest dose activity change, negative = inhibition, most hits filed as inhibitors. actives 5.4% (n = 310,000); also: nearly all actives have a fitted effect of over 60% in size
Target sequence (P51450 whole entry, looked up, the tested form may be a part): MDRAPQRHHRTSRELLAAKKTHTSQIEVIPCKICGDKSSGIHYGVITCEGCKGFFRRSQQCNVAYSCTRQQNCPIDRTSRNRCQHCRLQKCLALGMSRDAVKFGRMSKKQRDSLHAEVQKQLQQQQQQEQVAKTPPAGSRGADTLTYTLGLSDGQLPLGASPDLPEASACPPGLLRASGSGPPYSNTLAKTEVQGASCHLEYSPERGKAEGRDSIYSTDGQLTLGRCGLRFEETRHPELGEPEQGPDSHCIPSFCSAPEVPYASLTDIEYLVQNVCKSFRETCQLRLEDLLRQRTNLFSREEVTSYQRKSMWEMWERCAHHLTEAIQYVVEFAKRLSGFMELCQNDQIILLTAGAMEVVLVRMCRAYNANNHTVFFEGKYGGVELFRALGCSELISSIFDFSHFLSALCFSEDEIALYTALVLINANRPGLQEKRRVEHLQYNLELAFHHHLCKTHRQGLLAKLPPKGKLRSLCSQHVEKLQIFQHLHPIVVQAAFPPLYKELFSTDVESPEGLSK
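Using a luciferase readout, inhibitors were identified by reduced reporter activity in Drosophila cells coexpressing a copper-inducible Gal4–ROR gamma fusion and UAS-driven Photinus luciferase, incubated 20 hr after 700 uM copper sulfate.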
Luc counter: Counterscreen for Luciferase (Kinase-Glo TM) Inhibition; AID 1379, 2008; actives 0.28% (n = 200,000); Luciferin 4-monooxygenase (Photuris pensylvanica), Q27757; Kinase-Glo luciferase, ATP luminescence, 8 min; Potency, µM (highest dose often 38.3 µM), without a hit: at the top dose activity change, negative = inhibition, actives largely listed as inhibitors; also: nearly all actives have a fitted effect of over 60% in size
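Inhibition of Kinase-Glo luciferase light generation was assessed at 10 uM ATP in pH 7.2 imidazole buffer, with luminescence measured after eight minutes at ambient temperature.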
* hit, by the source's call; ? = inconclusive; . = no result shown; [ ] = dose if it differs, or a comment. Calls follow the shape of the dose curve; as a rule, active = well fitted curve in the direction sought with a large enough effect; inconclusive = small, poorly fitted or top-dose-only effect, or another doubt; inactive = no such curve, though single readings can be large; an effect the other way counts as inactive or inconclusive. % is scaled to controls: 0 for no effect and ±100 for the full control effect; potency is read from the fitted curve at half-maximal effect.

SMILES	VP16 counter	RORgamma inh	Luc counter
CCn1c(CCc2ccccc2)n[nH]c1=S	?	8.9µM*	-2%
CCNc1nc(NCC)nc(OCCOC(C)=O)n1	5%	-8%	-2%
CCC(=O)Nc1sc2c(c1C#N)CCCCC2	12%	?	2%
CC(Oc1ccccc1)C(=O)N=C1SC2CS(=O)(=O)CC2N1CCc1ccccc1 (stereo not given)	-4%	2%	.
Cc1ccc(C(=O)N/C(=C\c2cn(S(=O)(=O)N(C)C)c3ccccc23)C(=O)NCCN2CCOCC2)cc1	-2%	19%	.
COc1ccc2c(c1)c(=O)oc1cc(OCC(=O)N3CCC(C)CC3)ccc12	-23%	-25%	1%
C/C(=N\Nc1nccnc1Cl)c1c(F)c(F)c(F)c(F)c1F	?	8.9µM*	-1%
CCOc1ccc(N(CC(=O)NC2CCCCC2)C(=O)CCC(=O)Nc2cc(C)ccn2)cc1	4%	7%	.
COc1cccc(C(=O)Nc2nnc(-c3cccs3)s2)c1	?	?	-4%
COc1ccccc1/C=C1\CCC(C2CCCC2)C1=O (stereo not given)	-5%	-6%	.
O=C(NCC(=O)N1CCN(c2ccccc2)CC1)c1ccco1	11%	17%	.
O=S(c1cc(Cl)cc(Cl)c1O)c1cc(Cl)cc(Cl)c1O	-6%	22%	.
CCc1ccccc1NC(=O)COc1ccc(C(=S)N2CCCC2)cc1	-18%	-11%	-1%
N#Cc1cc2ccccc2nc1SCc1ccccn1	?	6.3µM*	7%
CCCOc1ccc(C(=O)NC(=S)Nc2nc3ccc(C)cc3s2)cc1	-3%	?	3%
COc1ccc(N2CC(C(=O)Nc3ccccc3C(=O)NC3CC3)CC2=O)cc1 (stereo not given)	-3%	11%	.
Cc1ncc([N+](=O)[O-])n1CC(=O)Nc1cccc(C(F)(F)F)c1	4%	20%	.
COCCOC1CCN(C(=O)c2cc(COc3ccc(-n4cncn4)cc3)on2)CC1	3%	2%	.
CSc1ccc(CCNC(=O)c2cccc3c2C(=O)N(C2CCCCC2)C3)cc1	1%	?	.
CC(Sc1nnc(NC2CCCCC2)s1)C(=O)Nc1ccc2c(c1)C(=O)c1ccccc1C2=O (stereo not given)	0%	-9%	0%
C/C(=N\NC(=O)c1ccccc1F)c1ccc(C#N)cc1	-17%	15%	-4%
O=C(NNc1c2ccccc2nc2ccccc12)c1ccccc1O	-25%	18%	-6%
CCc1cccc(NC(=O)CCNS(=O)(=O)c2ccc3c(c2)oc(=O)n3C)c1	9%	15%	.
O=C(Nc1nc2ccccc2n1CCN1CCOCC1)c1ccc(Cn2cc([N+](=O)[O-])cn2)o1	?	11µM*	.
CCOC(=O)N1CCN(C(=O)Cc2ccc(C)cc2)CC1	1%	7%	4%
SMILES	VP16 counter	RORgamma inh	Luc counter
O=C(NC(=S)N1CCCCC1)c1csc([N+](=O)[O-])c1	1.1µM*	0.35µM*	.
CCOC(=O)c1cnc(N2CCN(c3ccccc3)CC2)[nH]c1=O	-1%	-1%	.
COC(=O)c1ccccc1NC(=O)NC1CCCCC1	-3%	16%	.
O=C1c2ccc([N+](=O)[O-])cc2S(=O)(=O)N1Cc1ccccc1	?	-17%	.
Cn1c(=O)c(C(=O)NCC2CCCO2)c(O)c2ccccc21 (stereo not given)	?	-42%	-1%
COc1cc(OC)c2c(=O)c(-c3ccccc3)c(C)oc2c1OC	0%	26%	0%
Cc1ccc(C(=O)N(Cc2cccnc2)Cc2cc3cc(C)ccc3n3nnnc23)cc1	2%	-15%	-1%
COc1ccc(O)c(CN2CCC(n3nccc3NC(=O)c3ccccc3Cl)CC2)c1	27%	14%	.
CCNc1nc(NCC)nc(N/N=C/c2ccc(N(C)C)cc2)n1	?	7.9µM*	6%
Cc1nc2[nH]c(=S)[nH]c2cc1Br	-3%	11µM*	1%
O=[N+]([O-])c1ccc(CSc2ccccn2)cc1	3%	30%	.
O=C(COc1cccc2ccccc12)N/N=C/c1ccncc1	-3%	17%	1%
O=C(COC(=O)COc1ccccc1Cc1ccccc1)Nc1cccnc1Cl	-8%	4%	-1%
CC(=O)c1ccc(N2CCN(C(=O)c3ccc(NC4=NC5CS(=O)(=O)CC5S4)cc3)CC2)cc1 (stereo not given)	-4%	-13%	.
Cc1ccc2nc(NC(=O)CSCC(=O)OCC(=O)c3ccccc3)sc2c1	2.2µM*	5µM*	-3%
Cc1c(C(=O)N2CCc3ccccc3C2)sc2nc(-c3ccccc3)cn12	.	27%[0.365 µM]	-3%
Cc1cc(C)nc(SC(C(=O)O)c2ccccc2)n1 (stereo not given)	-1%	6%	0%
Cc1nn(CCCC(=O)Nc2cc(Oc3ccccc3)cc([N+](=O)[O-])c2)c(C)c1[N+](=O)[O-]	?	2µM*	.
CC(C)N(C(=S)NC1CCCCC1)c1ccccc1	?	11µM*	0%
O=C(c1ccco1)N1CCC2(CCN(Cc3ccncc3)CC2)CC1	-6%	17%	-4%
COc1cccc(NC(=O)N2CCC(NC(=O)C3CCCCC3)CC2)c1	14%	12%	.
Clc1ccccc1OCCCCn1ccnc1	.	4%[0.365 µM]	-3%
CN(C)CCN(Cc1cccs1)S(=O)(=O)c1csc(C(N)=O)c1	-2%	4%	.
Cc1cccc(NC(=S)Nc2ccc(Oc3ccccc3)cc2)n1	?	9%	-3%
CC1=C(C(=O)OCCCCCl)C(c2cc3c(cc2Br)OCO3)NC(=O)N1 (stereo not given)	-2%	30%	.
SMILES	VP16 counter	RORgamma inh	Luc counter
O=C(c1ccc2c(=O)n3c(nc2c1)CCCCC3)N1CCc2ccccc21	13%	0%	.
CCOC(=O)Cc1csc(NC(=S)NC(=O)c2ccc(Cl)cc2)n1	?	7.1µM*	-3%
CC(C)c1cc(C(=O)NNC(=S)NCc2ccco2)c(O)c(C(C)C)c1	?	13µM*	2%
Clc1ccc(-c2nnc(NC3=NCCCCC3)o2)cc1	8.9µM*	6.3µM*	-26%
COC(=O)[C@H]1O[C@@H](c2cc(OC)c(C)c(OC)c2O)[C@H](C)[C@@H](O)[C@H]1C	-8%	-11%	1%
Clc1ccc(COn2c(-c3ccc(Cl)cc3)nc3ccccc32)cc1	21%	11µM*	-6%
COc1ccccc1CNC(=O)C1CCC(=O)N(CCCc2ccccc2)C1 (stereo not given)	5%	2%	.
COCCn1c(=S)[nH]c2ccc(N(C)C)cc2c1=O	?	16µM*	-1%
Cc1ccc(C(=O)NC(=S)Nc2cccnc2Cl)cc1	?	5µM*	.
Cc1ccc(-n2c(-c3ccc(Br)cc3)c[n+]3c2CCc2ccc4cccnc4c2-3)cc1	1.4µM*	7.1µM*	-5%
Cc1ccc(S(=O)(=O)N(C)c2ccc(OCC(=O)N3CCCCC3)cc2)cc1	-5%	-18%	.
CC1=NN(c2ccccc2)C(=O)C1C=Nc1ccccc1O (stereo not given)	4.5µM*	2µM*	.
CCc1nnc(NC(=O)C2COc3ccccc3O2)s1 (stereo not given)	-7%	-32%	-7%
